Results reported in PMC4336329 (PLoS ONE, 2015).
Out of some 310,000 compounds screened, about 14,000 (4.5%) showed an effect of 50% or more. Effects have a minus sign here. This is one part of a sample in which strong results are shown more often than they occur.

What follows are molecules tested against human ether-à-go-go-related gene (hERG) potassium channel (human, UniProt Q12809) (assay: primary screen, population patch clamp on CHO cells stably expressing hERG; higher = less effect of the substance).
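Note: peak tail current of the secondary pulse compared with the same well before compound.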

Sequence of human ether-à-go-go-related gene (hERG) potassium channel (Q12809 whole entry, looked up): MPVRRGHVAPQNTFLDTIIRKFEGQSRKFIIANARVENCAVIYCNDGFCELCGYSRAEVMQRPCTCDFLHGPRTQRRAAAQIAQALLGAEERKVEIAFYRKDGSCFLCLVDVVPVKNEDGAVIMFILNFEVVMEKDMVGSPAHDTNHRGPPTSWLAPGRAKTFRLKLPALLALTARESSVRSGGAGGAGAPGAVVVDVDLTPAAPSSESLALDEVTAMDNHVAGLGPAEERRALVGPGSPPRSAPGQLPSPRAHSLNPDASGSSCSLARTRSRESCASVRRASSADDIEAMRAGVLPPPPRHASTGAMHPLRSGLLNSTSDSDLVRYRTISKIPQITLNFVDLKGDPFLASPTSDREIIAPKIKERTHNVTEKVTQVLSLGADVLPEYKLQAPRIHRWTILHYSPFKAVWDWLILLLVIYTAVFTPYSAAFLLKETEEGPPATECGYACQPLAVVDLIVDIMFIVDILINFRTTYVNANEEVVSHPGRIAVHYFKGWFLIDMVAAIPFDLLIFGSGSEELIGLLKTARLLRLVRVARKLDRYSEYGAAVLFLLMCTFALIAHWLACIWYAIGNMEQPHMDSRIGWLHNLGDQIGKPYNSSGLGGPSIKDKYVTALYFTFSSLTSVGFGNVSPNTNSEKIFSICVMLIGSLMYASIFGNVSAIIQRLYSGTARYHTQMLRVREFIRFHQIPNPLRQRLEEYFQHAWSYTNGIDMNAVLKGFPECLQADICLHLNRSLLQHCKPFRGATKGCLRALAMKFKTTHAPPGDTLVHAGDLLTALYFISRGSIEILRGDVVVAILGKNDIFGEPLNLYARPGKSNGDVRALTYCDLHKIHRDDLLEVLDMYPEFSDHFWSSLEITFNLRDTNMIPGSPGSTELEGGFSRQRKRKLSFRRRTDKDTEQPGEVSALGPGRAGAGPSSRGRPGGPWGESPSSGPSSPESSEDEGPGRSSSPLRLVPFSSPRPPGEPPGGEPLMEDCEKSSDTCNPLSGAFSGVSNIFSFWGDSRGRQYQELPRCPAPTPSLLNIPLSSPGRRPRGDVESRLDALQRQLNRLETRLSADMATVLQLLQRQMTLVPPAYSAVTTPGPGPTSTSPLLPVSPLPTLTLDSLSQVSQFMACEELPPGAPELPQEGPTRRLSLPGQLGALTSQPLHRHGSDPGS

Structure (SMILES)	hERG current change (%, negative = inhibition) at 10uM
O=C(NCc1ccc2c(c1)CCO2)Nc1cccc(C(F)(F)F)c1	12.6%
CC(=O)N1c2ccc(S(=O)(=O)NCC3CCC(C(=O)N4CCCCC4)CC3)cc2CC1C (stereo not shown)	12.2%
O=C(Nc1ccc(Cl)cc1Cl)N1CCN(c2ncccn2)CC1	-21.1%
COC(=O)c1cc2c(ccn2C)n1C	19.5%
Cc1sc2ncnc(N)c2c1C	4.12%
CCOC(=O)c1ccccc1NC(=O)CN(c1ccccc1)S(=O)(=O)N(C)C	-19.9%
CCOc1ccc(NC(=O)COc2ccc3c(c2)CCC3)cc1OC	3.04%
COc1ccc(OC)c(/C=N/n2c(COc3ccccc3)n[nH]c2=S)c1	12.2%
COc1ccc(NC(=O)CN(C)CC(=O)Nc2ccc(Cl)cc2F)cc1	-10.6%
CC(C)OCCCn1c(SC(C)C(=O)NCC2CCCO2)nc2cc(Cl)ccc2c1=O (stereo not shown)	-20.6%
c1ccc(-c2nc(N3CCOCC3)c3ccccc3n2)nc1	-15.9%
CCOC(=O)CSc1nnc(-c2c[nH]c3ccccc23)n1CC	-10.3%
CC(C)(OC(=O)c1ccc(C#N)cc1)c1cc2ccccc2c(=O)o1	-73.1%
CC1Cc2ccccc2N1C(=O)Cn1cnc2ccccc2c1=O (stereo not shown)	21.8%
Cc1cc(C)c(OCCCCN2CCNCC2)c(C)c1.O=C(O)C(=O)O	9.44%
CCOC(=O)N1CCC(N2C(=O)c3ccccc3C2Nc2cc(C(=O)OC)cc(C(=O)OC)c2)CC1 (stereo not shown)	-17.5%
CC(C)Nc1nc(NNc2nc(Cl)nc(NC(C)(C)C)n2)nc(NC(C)C)n1	10.1%
Cc1nnc(N2CCC(C(=O)N3CCCCC3)CC2)c2nn(-c3ccc(Cl)cc3)c(C)c12	-73.9%
COc1cc2c(cc1NC(=O)c1cc(-c3cccnc3)nc3ccc(C)cc13)oc1ccccc12	8.86%
CN1CCN(C2=Cc3ccccc3Sc3cc(F)ccc32)CC1.O=C(O)/C=C\C(=O)O	-62.8%
O=C(CCCCCBr)N1CCC(CC2CC(c3cccc(Br)c3)=NO2)(C(=O)NCC2CCCCC2)CC1 (stereo not shown)	-69%
CCCCC/C=C/C1=CC(=O)C[C@H](c2ccc(Cl)cc2)C1	-47.4%

Structure (SMILES)	hERG current change (%, negative = inhibition) at 10uM
Clc1ccc(-c2csc(Nc3cccnc3)n2)cc1	13.5%
CCN1CCN(c2ccc(S(=O)(=O)N3CCCCC3)cc2NC(=O)c2cccc(C(F)(F)F)c2)CC1	-46.7%
COc1ccc(C(CNCC(=O)Nc2ccccc2F)N(C)C)cc1.O=C(O)C(=O)O (stereo not shown)	-35.1%
CC(=O)c1ccc(N2CCN(C(=O)CCS(=O)(=O)c3ccc(C)cc3)CC2)cc1	-41%
CC1CC(C)CN(CCOc2ccc(Br)cc2)C1.O=C(O)C(=O)O (stereo not shown)	-60.3%
COc1cccc(CNC(=O)CCNC(=O)N2CCn3c2nc2ccccc23)c1	-3.38%
Cn1ccc(NS(=O)(=O)c2cc(Br)ccc2Br)n1	0.158%
COc1ccc(CN2CCC(CO)(Cc3cccc(C(F)(F)F)c3)CC2)cc1Cn1cccn1	-75.7%
CN(C)CC1CCCCC1OC(=O)c1ccc(S(=O)(=O)N(C)c2ccccc2)cc1 (stereo not shown)	17.8%
C/C(=N\NC(=O)c1nnn(-c2nonc2N)c1CSc1ccccc1)c1ccc2c(c1)OCO2	17.5%
CCOC(=O)N1CCN(Cc2nc3cc(NC(=O)CC)ccc3n2CC)CC1	9.4%
O=C(N/C(=C/c1cccc([N+](=O)[O-])c1)C(=O)N1CCCCCC1)c1ccco1	-28.2%
CC1Cc2cc(S(=O)(=O)NCCc3ccccc3)ccc2N1C(=O)C1CC1 (stereo not shown)	13.7%
O=C1OCCN1C(=O)[C@H]1[C@H](c2ccc(Cl)cc2)C(c2cccc(Cl)c2)=NN1c1ccccc1	14%
O=C(COC(=O)c1ccccc1C(=O)c1ccc(Cl)cc1)NCC1CCCO1 (stereo not shown)	1.96%
O=C1NC(c2ccccc2)=C(c2ccc3ccccc3n2)C(c2ccccc2)N1 (stereo not shown)	6.13%
O=C(NCCn1cc(SCc2ccc(F)cc2)c2ccccc21)c1c(F)cccc1F	9.31%
Cc1cc(S(=O)(=O)N2CCC(NC(=O)C34CC5CC(CC(C5)C3)C4)CC2)ccc1-n1cnnn1	-15.2%
CCOC(=O)C1CCN(S(=O)(=O)Cc2ccccc2)CC1	-8.61%
COc1ccc(C(=O)N2CCC(C(=O)Nc3ccc4c(c3)OCCO4)CC2)cc1	-44.2%
CCN1CCCC1CNC(=O)c1cc2c(-c3cccc(OC)c3)nn(C)c2s1 (stereo not shown)	-46.3%
COc1ccc(CNC(=O)C2(CC3CC(c4ccccc4)=NO3)CCN(C(=O)C3CCCC3)CC2)cc1 (stereo not shown)	-71.6%

Structure (SMILES)	hERG current change (%, negative = inhibition) at 10uM
COCCNC(=O)CCC1CCN(Cc2ccc(-c3ccccc3)cc2)CC1	-63.6%
Cc1ccccc1CNC(=O)Cn1cnc(S(=O)(=O)N2CCCC2)c1	6.06%
O=C(NCCc1cccs1)c1ccc(CS(=O)Cc2ccc(Cl)cc2)o1 (stereo not shown)	-20.4%
O=C(/C=C/c1ccco1)N1CCC(Cc2ccccc2)CC1	4.42%
Cc1nn(-c2ccc(Cl)cc2)c2[nH]c(=O)c(CNCc3ccc4c(c3)OCO4)cc12	-70%
CSc1ccc(Cl)c(C(=O)N(C)CC(=O)Nc2ccc(N3CCOCC3)cc2)c1	-0.854%
NC(=O)c1nnn(-c2nonc2N)c1-c1ccc([N+](=O)[O-])cc1	24.7%
O=C(CN1C(=O)NC(c2ccccc2)(c2ccccc2)C1=O)N1CCOCC1	0.969%
Cc1ccccc1N(CC(=O)NCC1CCCO1)C(=O)C1(C)CC(=O)N=C2C=CC=CN21 (stereo not shown)	-1.4%
O=C(/C=C/c1ccc(Cl)cc1)NC(=S)NN1CCCCC1c1cccnc1 (stereo not shown)	-67%
Cc1nc([N+](=O)[O-])c(N2CCN(Cc3ccccc3)CC2)n1Cc1ccccc1	-64.3%
Cl.N=c1sccn1CC(=O)Nc1ccc(SC(F)F)cc1	-62.1%
COc1cccc(C2=CC(=O)C[C@H](c3ccc(OC)c(OC)c3)C2)c1	-40%
COc1ccccc1CNC(=O)CCc1nc2ccccc2c(=O)[nH]1	-1.26%
Cc1ccc(-c2c[n+](CC(=O)Nc3nc(-c4ccc(F)cc4)cs3)c3n2CCC3)cc1.[Cl-]	-74.2%
CCOc1ccccc1N(CC(=O)NCCOC)C(=O)CCC(=O)Nc1ccccn1	19.6%
COc1ccc(NC(=O)CSc2nc3ccccc3c(=O)n2C)cc1	4.53%
Cn1c(=O)c2c(ncn2CC(=O)N2CCN(c3ccccc3)CC2)n(C)c1=O	0.318%
CC(C)(C)NC(=O)NC(=O)C[n+]1ccc(Cc2ccc([N+](=O)[O-])cc2)cc1.[Cl-]	-5.27%
O=C(c1cc(-c2ccccc2)nc2ccccc12)N1CCOCC1	27.6%
O=C1CC(N2CCCCC2)C(=O)N1c1ccccc1 (stereo not shown)	-3.42%
Cc1ccc2nc(-c3ccc4c(c3)OCCO4)cc(C(=O)O)c2c1	4.86%

Structure (SMILES)	hERG current change (%, negative = inhibition) at 10uM
COc1ccc(C(=O)NC(=S)N2CCN(c3ccc([N+](=O)[O-])cc3)CC2)cc1	-49.2%
FC(F)(F)c1ccccc1CNCc1ccc2c(c1)OCO2	0.962%
COCCOc1ccc(C(F)(F)F)cc1NC(=O)c1ccc(C)cc1	-0.151%
CC1(c2nnc(-c3ccc(Cl)cc3)o2)CC(c2c(Cl)cccc2Cl)=NO1 (stereo not shown)	1.13%
C=CCNc1oc(/C=C/c2ccccc2)nc1C#N	-28%
O=C(NC1CC(=O)N(c2ccccc2)C1)N1CCN(C(=O)c2ccco2)CC1 (stereo not shown)	-5.77%
CC1(C)CC(=O)C=C(NCCN2CCNCC2)C1	-2.18%
COc1ccc(OCC(O)CN2CCN(c3ccc(OC)cc3)CC2)cc1.Cl (stereo not shown)	-37.7%
CCCCCc1cc(=O)oc2c(C(CCN(CC)CC)c3cc(OC)c(OC)c(OC)c3)c(OC)cc(OC)c12 (stereo not shown)	-38.2%
Nc1nc(Nc2ccccc2)nc(N2CCCC2)c1[N+](=O)[O-]	-34.5%
Cc1ccc(C2C(=O)N(C3CCCC3)CC(=O)N2C2CCCCC2)cc1 (stereo not shown)	-25.4%
CCn1ccnc1CN1CCN(CCC(C)C)C(CCO)C1 (stereo not shown)	18.9%
CCC(C)(C)C1CCc2[nH]nc(C(=O)NC(C)C)c2C1 (stereo not shown)	12.7%
CCc1cc(C(=O)OC)c(NC(=O)CN2CCN(C(=O)c3ccco3)CC2)s1	-51.6%
N#Cc1c2c(c(NCCOCCO)n3c1nc1ccccc13)CCCC2	-63.3%
Cc1cccc(NC(=O)CSc2nc3nc(C)cc(C)n3n2)c1	-32.6%
COc1ccc(-c2nc(CS(=O)CC(=O)NC(C)CCc3ccccc3)c(C)o2)cc1OC (stereo not shown)	-16.8%
Cc1ccc2cc(C)c3nnc(SCC(=O)c4cccs4)n3c2c1C	-23.1%
COc1cccc(-n2cnc3sc(C)c(C)c3c2=O)c1	-12%
Cc1ccc2[nH]c(=O)c(CN(C(=O)c3cccc([N+](=O)[O-])c3)C(C)C)cc2c1	-50.5%
CC(C)CCN1CCN(Cc2cc(F)ccc2-n2cccn2)CC1CCO (stereo not shown)	-25.8%
CC(=O)Nc1ccc(Nc2cc(C)c3ccccc3n2)cc1	-27.4%
